Results from PubChem BioAssay (NCI).
Compounds without any hit were thinned out: in the full panel of roughly 79,000, 15% have a hit. Values without a mark were called inactive. Active and inactive are the calls of the source. No stated cut-off is given here; in the data, active means growth inhibition above about 70%; inactive means the rest.

Experiment: NCI Yeast Anticancer Drug Screen. Data for the cln2 rad14 strain (AID 165);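 further: 0% = growth equal to vehicle treated cultures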
Details: S. cerevisiae cln2 rad14 strain, at 50.0 µM, hits give high values
In short: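 Readout is yeast growth inhibition versus vehicle-treated controls, using a strain with cln2 and rad14 alterations exposed to compound.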
With `CC12CCC(=O)C=C1CCC1C2CCC2(C)C(O[Si](C)(C)OC3CCC4C5CCC6=CC(=O)CCC6(C)C5CCC34C)CCC12` (stereo not given) the growth inhibition was 58.4%. In the case of `CC1=C[C@H]2O[C@H]3C[C@H]4OC(=O)/C=C\C=C\C(=O)OCC[C@@H](C)[C@H](O)C(=O)OC[C@@]2(CC1)[C@@]4(C)[C@]31CO1`, the growth inhibition is reported as 90.3% (active). Work on `CCCCCCCC[As](C)(=O)O` yielded a growth inhibition of 11.4%. With `OC1C2[C@@H](O)CCCN2C[C@@H](O)[C@H]1O` (stereo not given in full) the growth inhibition was 8.4%. For `COC1(O[C@H]2CC[C@H]3[C@@H]4CCC5=CC(=O)CC[C@]5(C)[C@H]4CC[C@]23C)CCCCC1`, the growth inhibition was 99.2% (active). In the case of `O=[N+]([O-])c1ccc(CS(=O)(=O)C(Cl)(Cl)Cl)o1`, the growth inhibition is reported as 94% (active). For `CC([CH2][Hg][Cl])c1ccccc1` (stereo not given), the growth inhibition was 99.5% (active). For `CC(C)CC[CH2][Pb]([CH2]CCC(C)C)([CH2]CCC(C)C)[O]C(=O)C(Cl)(Cl)Cl`, the growth inhibition was 98.8% (active). For `COC1OC(OC)[CH]([Hg][Cl])C1OC` (stereo not given), the growth inhibition was 98.5% (active). With `S=C=[N][Sn]([N]=C=S)([c]1ccccc1)[c]1ccccc1.c1ccc2nc(-c3ccc4ccccc4n3)ccc2c1` the growth inhibition was 90.8% (active). With `CSCCC([NH-])C(=O)O.CSCCC([NH-])C(=O)O.[Zn+2]` (stereo not given) the growth inhibition was 99.2% (active). With `C[PH+](C)C.C[PH+](C)C.[Au]` the growth inhibition was 88% (active). With `O=C(O)C(Br)C(Br)C(=O)O.[Ag]` (stereo not given) the growth inhibition was 99.1% (active). In the case of `CCC1CN1P(=O)(Oc1ccccc1)N1CC1CC` (stereo not given), the growth inhibition is reported as -16.4%. For `CCCCCc1cc(O)c(CCCC)c(O)c1`, the growth inhibition was 99.1% (active).
